# EZH2 inh = blocks human EZH2/PRC2 H3K27 methylation; DELFIA TRF, 1 h; inhibition, % at 12.5 µM; 57,000 compounds, 0.35% hits;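 active = mean inhibition of replicates at least 50% and every single replicate also reaching 50%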;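 note: dimethyl H3K27 on biotinylated H3 21-44 peptide detected by antibody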
# Numbers stand for hits; n = inactive. Many of the other results were omitted from the sample, so hits are more common in it than they were.
SMILES,EZH2 inh
NNC(=O)c1cc(COc2c(Cl)cccc2Cl)on1,n
CC(C)=CCc1cc(/C=C2\OC(=O)C(c3cc4c(cc3O)OC(C)(C)CC4)C2=O)ccc1O (centres undefined),78
COc1cc(C(=O)Nc2cc(-c3nc4ncccc4o3)ccc2C)ccc1OCc1ccc(Cl)cc1,n
COC(=O)COc1cccc(NC(=O)c2ccc(Br)cc2)c1,n
O=C(Nc1ccccc1C(=O)O)c1cccc(NS(=O)(=O)c2ccc(Cl)cc2)c1,n
CCCCN1C(=O)NC(C(F)(F)F)(C(F)(F)F)C2=C1CC(C)(C)CC2=O,n
Cc1ccc(-c2ccc3c(c2)O[C@H](CN(C)Cc2ccc(C(=O)O)cc2)[C@H](C)CN([C@H](C)CO)S3(=O)=O)cc1,n
O=C1CCCc2c1n(CCN(Cc1ccccc1)Cc1ccccc1)c1ccc(Cl)cc21,n
O=C(CCCCCCC(=O)Nc1ccccc1O)N/N=C/c1ccc(N(c2ccccc2)c2ccccc2)cc1,n
N#Cc1ccc(/C=N/NC(=O)CCCCCC(=O)O)cc1,n
CC(Sc1nc2ccccc2c(=O)[nH]1)C(=O)Nc1ccc(Cl)cc1 (centres undefined),n
CCOc1cccc(NC(=O)C2CC(=O)N(/N=C(\C)c3ccc(Br)s3)C(=N)S2)c1 (centres undefined),92
CCCc1ccc(-c2cc(C(=O)NCc3cccnc3)c3ccccc3n2)cc1,n
C[C@@H]1CN([C@H](C)CO)S(=O)(=O)c2ccc(/C=C/c3ccccc3)cc2O[C@@H]1CN(C)Cc1ccc(C(=O)O)cc1,n
CCOc1cc(/C=C2\SC(=S)NC2=O)cc(Cl)c1OC(=O)c1ccc(OC)cc1,67
CC(=O)Nc1ccc(NC(=O)C(NC(=O)c2ccco2)C(C)C)cc1 (centres undefined),n
[N-]=[N+]=NC[C@@H](Cc1ccccc1)NC(=O)Nc1ccccc1,n
COc1ccc(Cl)cc1Nc1nc(N)nc(-c2cc3ccccc3o2)n1,n
O=C(O)Cc1cccc(OCCCN(Cc2cccc(C(F)(F)F)c2Cl)CC(c2ccccc2)c2ccccc2)c1,85
C[C@@H]1O[C@@H](Oc2cc(O)c3c(=O)c(O[C@@H]4O[C@@H](C)[C@H](O)[C@@H](O[C@@H]5OC[C@@H](O)[C@H](O)[C@H]5O)[C@H]4O[C@@H]4O[C@H](CO)[C@@H](O)[C@H](O)[C@H]4O)c(-c4ccc(O)cc4)oc3c2)[C@H](O)[C@H](O)[C@H]1O,n
Cn1c(SCC(=O)c2ccc(Br)cc2)nnc1-c1cc2ccccc2o1,n
CC(=O)N(C)c1ccc(OCC(O)Cn2c3ccc(Cl)cc3c3cc(Cl)ccc32)cc1 (centres undefined),n
O=c1c(OC2OC(CO)C(O)C(O)C2OC2OC(CO)C(O)C(O)C2O)c(-c2ccc(O)cc2)oc2cc(O)cc(O)c12 (centres undefined),87
C[C@H]1CN([C@@H](C)CO)S(=O)(=O)c2ccc(Br)cc2O[C@H]1CN(C)Cc1ccccc1,n
CCc1c(O)nc(SCC(=O)Nc2ccc(OC)cc2)n(-c2ccccc2)c1=O,n
SMILES,EZH2 inh
Cc1ccnc(NS(=O)(=O)c2ccc(NC(=O)c3cc4c(s3)CCCC4)cc2)n1,n
CCOC(=O)c1c(NC(=O)C2CC(c3cccc(Br)c3)=NO2)sc(C(=O)OC)c1C (centres undefined),n
O=C(O)CCCCCCC(=O)N/N=C/c1ccc(F)cc1,n
O=C(O)c1c(Sc2ccccc2)c2cc(Cl)ccc2n1Cc1ccc(Cl)cc1,64
C[C@H](CO)N1C[C@H](C)[C@H](CN(C)Cc2ccc(C(=O)O)cc2)Oc2cc(/C=C/c3ccccc3)ccc2S1(=O)=O,52
C[C@H](CO)N1C[C@H](C)[C@@H](CN(C)Cc2ccc(F)cc2)Oc2cc(Br)ccc2S1(=O)=O,58
O=C(O)CCCCCCC(=O)N/N=C/c1ccc(N(c2ccccc2)c2ccccc2)cc1,63
COc1ccccc1C1=NN(C(=O)CCC(=O)O)C(c2ccco2)C1 (centres undefined),n
O=C(O)CCCCCC(=O)N/N=C/c1ccc(N(c2ccccc2)c2ccccc2)cc1,61
COc1ccc(C#Cc2ccc3c(c2)[C@]2(C(=O)N3)[C@H](C(=O)O)[C@H]3C(=O)O[C@H](c4ccccc4)[C@H](c4ccccc4)N3[C@@H]2c2ccc(O)cc2)cc1,n
Cc1ccc(C(=O)COc2cccc(NC(=O)c3ccc(Br)cc3)c2)cc1C,n
COC(=O)c1ccc(CSc2nnc(-c3cccc(Br)c3)o2)o1,n
O=C(O)CCCCCC(=O)N/N=C/c1ccccc1,n
CC(Oc1cccc(Cl)c1)C(=O)NCc1ccco1 (centres undefined),n
COc1cc(O)c(CC=C(C)C)cc1C(=O)/C=C/c1ccc(O)c(CC=C(C)C)c1,n
Cc1ccc(-c2ccc3c(c2)O[C@H](CN(C)Cc2ccc(C(=O)O)cc2)[C@@H](C)CN([C@H](C)CO)S3(=O)=O)cc1,50
CC1OC(OCC2OC(Oc3c(-c4ccc(O)c(O)c4)oc4cc(O)cc(O)c4c3=O)C(O)C(O)C2O)C(O)C(O)C1O (centres undefined),n
O=C1NC(=O)C(c2c[nH]c3ccccc23)=C1c1c[nH]c2ccccc12,n
